ChEMBL document CHEMBL3988442, “University of Dundee, Small-Polar-MMV Screening Library” (2021)
About 13,000 (27%) of roughly 48,000 compounds showed an effect of 50% or more. Some of the results follow.

Tested on: Wolbachia pipientis
Experiment: Anti-Wolbachia Cell-Based Screen
Type: functional
Set-up: scale not given: in the data most compounds retested in dose-response had high values
Details: 5 µM

Compound | Percent Effect
CC1c2ncc(COCC3CCCC3)n2CCN1S(=O)(=O)N(C)C (centres undefined) | -21.16%
C=C(C)CN(CC)Cc1nc(C)no1 | 10.24%
CC(C)(CNc1ccc2ccc(F)cc2n1)NS(C)(=O)=O | -16.93%
CCCS(=O)(=O)N1C[C@@H](c2nc(C)no2)C[C@H]2OCC[C@H]21 | 120.5%
O=C(CSCC1CC1)N1CCCC(c2nccn2Cc2ccncc2)C1 (centres undefined) | 26.77%
Cn1ccc(C(=O)NC2CCC23CCN(CC2CCOCC2)CC3)c1.O=C(O)C(F)(F)F (centres undefined) | 102.1%
COc1cccc(-c2noc(-c3ccc(NCCCN)nc3)n2)c1OC | -11.46%
OC1(CNC2CCN(c3ccccn3)CC2)CCc2ccccc21 (centres undefined) | 6.779%
CC(NC(=O)c1ccc2c(c1)OCC(=O)N2)c1ccccc1F (centres undefined) | -1.956%
COc1cccc(C)c1C(=O)N1CCc2ncnc(NCCO)c2CC1 | -30.82%
CC(NC(=O)CCN1CCOC1=O)(c1ccccc1)c1ccccc1 | 8.215%
CN(C)C(=O)NC[C@@H]1OC[C@H]2CN(Cc3cccc(F)c3)CC[C@H]21.O=C(O)C(F)(F)F | -1.144%
CN(C)c1ncc(CN2CCC(c3nnsc3S(C)(=O)=O)CC2)cn1 | -8.857%
CC(C)N(Cc1ccc(C#N)cc1)C(=O)NCCNc1ncccn1 | -6.799%
CCC(CC)(CCCNC(=O)c1c(C)noc1C)C1OCCO1 | -3.207%
Cc1cc(C)c2nc(CN3C[C@H](CCO)[C@@H](N)C3)cc(O)c2c1 | -3.113%
CCS(=O)(=O)c1ccccc1N1CCC(NC(=O)NC2CCCC2)CC1 | -4.776%
CN1CCC(Oc2ccc(NC(=O)c3cccc(Cl)c3)cc2)CC1 | -9.86%
CC(C)(C)C(O)CN1CCN(CC(=O)NCC(F)(F)F)CC1 (centres undefined) | 8.391%
CCN(CC)C(=O)c1cnc(Sc2nccn2C)c(Cl)c1 | -3.996%
CN(C(=O)Cn1nc(-c2ccc(F)cc2)oc1=O)c1ccccc1 | -62.32%
COc1ccc(CN2CCC3(CC(=O)N(c4cccc(F)c4)C3)C2)cc1.O=C(O)C(F)(F)F (centres undefined) | 28.15%
O=C(c1n[nH]c(=O)c2ccccc12)N1CCCCC1c1ccn[nH]1 (centres undefined) | -2.968%
COc1ccc(CNC(=O)c2ccc(Cl)cc2F)cc1C(=O)O | 25.37%
Cc1cc(-c2ccc(C(=O)O)cc2)nc(C2CCN(C(C)C)CC2)n1 | 108.9%
CN(Cc1ncc[nH]1)c1nc(-c2ccccn2)nc2c1CCNCC2 | -0.01551%
COCC(O)CN(C)C(=O)NC1CCN(Cc2ccccn2)CC1 (centres undefined) | 9.175%

Compound | Percent Effect
CC(=O)NC[C@]1(O)CCN(C(=O)c2ccc(C)c(F)c2)C[C@H]1O | 111.8%
CCc1noc(CC)c1CNC(=O)Nc1cccc([S+](C)[O-])c1 (centres undefined) | -9.563%
CCCOC1CCCN(C(=O)c2cc(CN(CC)CC)c(CC)o2)C1 (centres undefined) | 92.62%
Cc1nc(-c2ccoc2)n(CC(=O)NCC(C)C)c1C | 121.2%
Cc1cccc(OCCC(=O)N2CCCN(CC(N)=O)CC2)c1C | -3.511%
CCc1nc(CN2CCCN(C(=O)C(C)n3ccnc3)CC2)cs1 (centres undefined) | 0.184%
Cc1occc(=O)c1OCc1noc(C(=O)NC2CCCC2)n1 | 110.2%
Cc1nc(CN2CCOC(c3nc(C(C)C)n[nH]3)C2)oc1C (centres undefined) | -6.661%
CCC(=O)NC1CCCN(c2cncc(OCc3ccccc3)n2)C1 (centres undefined) | 109.7%
O=S1(=O)NCC2(CCCN(Cc3ccccn3)C2)Oc2ncccc21 (centres undefined) | 140.3%
O=C(CCCc1cn[nH]c1)N1C[C@@H](CN2CCCC2)C[C@H](CO)C1 | -0.9744%
CC(C)Oc1ccc(CNC(=O)CC(F)(F)F)cc1F | 4.736%
CC(=O)N1CCC(c2cccc(Oc3ccccc3)n2)CC1 | 144.2%
CS(=O)(=O)NCC1CCCN(c2ccc(C#N)cn2)C1 (centres undefined) | 7.798%
CC(C)NC(=O)N1CCC(c2nnc3n2CCNC3)CC1 | 121.8%
O=C(NCc1cc2n(n1)CCCNC2)C1(c2ccccc2)CCCCC1 | 0.555%
Cc1noc(C)c1CNC(=O)N1CCC(OCC2CC2)CC1 | 12.01%
CC(CO)(NC(=O)Nc1nnc(C2CC2)s1)C1CCCCC1 (centres undefined) | -9.055%
CN(Cc1ccccc1F)C(=O)COC(=O)c1cc(Cl)c[nH]1 | 87.09%
COCCc1noc(CN2CC(C)(c3ccccc3)CCC2=O)n1 (centres undefined) | -4.269%
COc1ccc(CN2CC(=O)N(c3ccc(C)cc3)CC2C)cc1O (centres undefined) | -1.266%
COc1ccc(CC(=O)N2CCC(c3n[nH]c(C4CC4)n3)CC2)cc1 | -2.488%
NS(=O)(=O)c1cnc(NCC2(c3cccc(F)c3)CCOCC2)s1 | -14.69%
CN(C)S(=O)(=O)N1CC[C@]2(C[C@H](Oc3cccnc3)CO2)C1.O=C(O)C(F)(F)F | -11.38%
CC(C)c1cc(C(=O)N2C[C@H]3CC[C@@H]2CN(Cc2cscn2)C3)no1 | -2.131%
CCc1ncc(CN(C)C(=O)Nc2cccnc2N2CCCC2)s1 | 10.11%
Cc1cnc(NCCCN2CCCCC2CO)nc1 (centres undefined) | 67.94%
